Assay results published in PubChem BioAssay (Tox21).
Inconclusive results are not listed. Where a call stands in place of a potency, no number is given. Activity calls are given as the source filed them. Calls follow the shape of the dose curve; as a rule, active = well fitted activation curve with a large enough effect in the repeat runs; inconclusive = weak or mixed curves; inactive = flat fitted curve, though single readings scatter.

Assay: A CellTox Green Cytotoxicity Assay to monitor cytotoxicity in HEK293 cells - 16 hour (AID 1224888); also: nearly all actives have a fitted effect of over 35% in size
Conditions: CellTox Green fluorescence; series mostly up to 76.8 µM
From the text: National Center for Advancing Translational Sciences [NCATS]
NIH Chemical Genomics Center [NCGC]
U.S. Environmental Protection Agency [EPA]
National Institutes of Environmental Health Sciences [NIEHS]
National Toxicology Program [NTP]
Cell-based models are critical for drug discovery. Determining the natural cytotoxic effects resulting from test compounds is an essential research activity. A CellTox Green Cytotoxicity Assay to monitor cytotoxicity in real time of continues cell culture during 40 hours of the compound treatment was used to screen Tox21 10K library compounds in Hek293 cells. CellTox Green Cytotoxicity Assay is a nonlytic, homogeneous, biofluorescent method to measure cytotoxicity in cell culture after experimental manipulation. The assay system uses a proprietary asymmetric cyanine dye that is excluded from viable cells but preferentially stains the dead cell's DNA. […] Viable cells produce no appreciable increases in fluorescence. Therefore, the fluorescence signal produced by the binding interaction with dead cell DNA is proportional to cytotoxicity.
The mixture of Hek293 cell suspension and reagents were dispensed at 600cells/6 ul/well in 1536-well tissue culture treated black solid bottom plates using a Multidrop dispenser. After the assay plates were incubated at a 37 C/5% CO2 incubator for 5 hours, 23 nL of compounds dissolved in DMSO, positive and negative controls was transferred to the assay plate by a pintool work station. The plates were incubated at 37 C for 40 hours. The fluorescence intensity were measured at 0h, 8h, 16h, 24h, 32h and 40h time points using ViewLux plate reader during compound treatment.
In the case of `COCC(=O)N(c1c(C)cccc1C)N1CCOC1=O`, the Potency is reported as “inactive”.
In the case of `CC(Oc1ccc(Oc2ncc(C(F)(F)F)cc2Cl)cc1)C(=O)O` (stereo not given), the Potency is reported as “inactive”.
With `OC(Cn1cncn1)(c1ccc(F)cc1)c1ccccc1F` (stereo not given) the Potency was “inactive”.
For `C[C@]12CC[C@H]3[C@@H](CCC4=CC(=O)CC[C@@]43C)[C@@H]1CC[C@@H]2C(=O)O`, the Potency was “inactive”.
With `O=C1OC(c2ccc(O)c(S(=O)(=O)O)c2)(c2ccc(O)c(S(=O)(=O)O)c2)c2c(Br)c(Br)c(Br)c(Br)c21` the Potency was “inactive”.
With `CC(N)=S` the Potency was “inactive”.
With `CN/C(=N\[N+](=O)[O-])NCC1CCOC1` (stereo not given) the Potency was “inactive”.
In the case of `Cc1cnc[nH]1`, the Potency is reported as “inactive”.
In the case of `COc1ccc2c(c1OC)CN1CCc3cc4c(cc3C1C2)OCO4` (stereo not given), the Potency is reported as “inactive”.
In the case of `COc1cc(OC)nc(Sc2cccc(Cl)c2C(=O)O)n1`, the Potency is reported as “inactive”.
In the case of `O=C(Cc1ccccc1)OCc1ccccc1`, the Potency is reported as “inactive”.
In the case of `C#C[C@]1(O)C=C[C@H]2[C@@H]3CCC4=CC(=O)CC[C@@H]4[C@H]3CC[C@@]21CC`, the Potency is reported as “inactive”.
In the case of `Cc1nnc2n1-c1sc(CCC(=O)N3CCOCC3)cc1C(c1ccccc1Cl)=NC2`, the Potency is reported as “inactive”.
For `O=C(O)c1ccc2[nH]cc(CCCCN3CC=C(c4ccccc4)CC3)c2c1`, the Potency was “inactive”.
With `COC(=O)c1c(C(F)F)nc(C(F)(F)F)c(C2=NCCS2)c1CC(C)C` the Potency was “inactive”.
With `C#CCN1C(=O)COc2cc(F)c(N3C(=O)C4=C(CCCC4)C3=O)cc21` the Potency was “inactive”.
In the case of `N#Cc1c(Cl)cccc1Cl`, the Potency is reported as “inactive”.
For `CCOC(=O)CP(=O)(OCC)OCC`, the Potency was “inactive”.
With `O=[N+]([O-])c1ccc2c3c(cccc13)CC2` the Potency was “inactive”.
With `CCC(Cl)[N+](=O)[O-]` (stereo not given) the Potency was “inactive”.
In the case of `CCCCOC(=O)c1ccccc1C(=O)O`, the Potency is reported as “inactive”.
For `C[C@@H]1CN(C2CCC(C#N)(c3ccc(F)cc3)CC2)CC[C@]1(C(=O)O)c1ccccc1` (stereo not given in full), the Potency was “inactive”.
For `CCN(CC)C(=O)[C@@H]1C=C2c3cccc4[nH]cc(c34)C[C@H]2N(C)C1`, the Potency was “inactive”.
With `C=C(C)[C@@H]1CC=C(C=O)CC1` the Potency was “inactive”.
For `C[N+](C)=CCl`, the Potency was “inactive”.
With `CC(C1CC1)C(O)(Cn1cncn1)c1ccc(Cl)cc1` (stereo not given) the Potency was “inactive”.
In the case of `CC(C)(C)C(=O)C(Oc1ccc(Cl)cc1)n1cncn1` (stereo not given), the Potency is reported as “inactive”.
In the case of `N#CCBr`, the Potency is reported as “inactive”.
For `Fc1ccc(C2(Cn3cncn3)OC2c2ccccc2Cl)cc1` (stereo not given), the Potency was “inactive”.
With `C(CCOCC1CO1)COCC1CO1` (stereo not given) the Potency was “inactive”.
For `CCCSP(=O)(OCC)Oc1ccc(Br)cc1Cl` (stereo not given), the Potency was “inactive”.
With `CCS(=O)(=O)C(C)(C)S(=O)(=O)CC` the Potency was “inactive”.
In the case of `Cc1ncc(CNC(=O)N(CCCl)N=O)c(N)n1`, the Potency is reported as “inactive”.
With `CC(C)(C)OC(=O)c1ncn2c1[C@@H]1CCCN1C(=O)c1c(Br)cccc1-2` the Potency was “inactive”.
In the case of `ClC(Cl)Br`, the Potency is reported as “inactive”.
With `CCS(=O)(=O)CCSP(=O)(OC)OC` the Potency was “inactive”.
For `CCC/C(=N\OCC)C1=C(O)CC(CC(C)SCC)CC1=O` (stereo not given), the Potency was “inactive”.
With `CSc1nc(N=[N+]=[N-])nc(NC(C)C)n1` the Potency was “inactive”.
For `C[C@]12CC[C@H]3[C@@H](CC=C4C[C@@H](O)CC[C@@]43C)[C@@H]1CC[C@@H]2O`, the Potency was “inactive”.
In the case of `CCCCCCBr`, the Potency is reported as “inactive”.
